From PubChem BioAssay AID1478 (National Center for Advancing Translational Sciences (NCATS), 2009)
The campaign covered roughly 200,000 compounds. About 860 (0.43%) were called active. This is one part of a sample in which actives are shown more often than they occur. Values without a mark were called inactive. Calls follow the shape of the dose curve; as a rule, active = well fitted inhibition curve with a large enough effect; inconclusive = small, poorly fitted or top-dose-only effect; inactive = flat fitted curve, though single readings scatter.

What follows are compounds tested against Cruzipain (Trypanosoma cruzi) (UniProt P25779) (assay: qHTS Assay for Promiscuous and Specific Inhibitors of Cruzain (with detergent)). Conditions: purified cruzain, Z-FR-AMC fluorescence, 0.01% Triton.
Cruzipain (Trypanosoma cruzi), sequence (P25779 123-467 limits assumed): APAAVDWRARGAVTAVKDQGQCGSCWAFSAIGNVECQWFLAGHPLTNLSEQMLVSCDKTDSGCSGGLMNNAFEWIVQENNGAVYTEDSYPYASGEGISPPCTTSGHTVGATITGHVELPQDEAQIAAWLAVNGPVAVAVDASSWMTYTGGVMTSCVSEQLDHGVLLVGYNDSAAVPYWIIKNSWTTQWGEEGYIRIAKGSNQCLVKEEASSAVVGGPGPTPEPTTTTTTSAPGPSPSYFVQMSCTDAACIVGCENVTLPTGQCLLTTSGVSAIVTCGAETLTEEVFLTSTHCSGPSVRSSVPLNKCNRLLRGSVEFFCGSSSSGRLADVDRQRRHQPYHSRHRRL
Procedure: Cruzain (3.4.22.51) is a cysteine protease from the tropical parasite Trypanosoma cruzi. Dual qHTS experiment was performed against the NCGC compound collection in order to 1) identify novel inhibitors of the enzyme and 2) profile the compound collection for promiscuous inhibitors operating via colloidal aggregation (by performing detergent-free and detergent-containing comparison screens). Cruzain was assayed by the use of fluorogenic coumarin-based substrate Z-FR-AMC: proteolytic cleavage releases AMC, whose fluorescence is measured at 360 nm excitation and 450 nm emission. Purified cruzain was supplied by the labs of Prof. James McKerrow and Brian Shoichet, UC San Francisco.
This assay had 0.01% Triton X-100 concentration. See also releated assay "qHTS Assay for Promiscuous and Specific Inhibitors of Cruzain (without detergent)" with 0.00005% Triton X-100.
See following references for additional details:
Assay Provider: Shoichet, Brian; University of California, San Fancisco
Screening Center PI: Austin, C.P.
Screening Center: NIH Chemical Genomics Center [NCGC]
Buffer: 100 mM Sodium Acetate, pH 5.5, 5 mM DTT, Triton X-100 concentration: 0.01%.
Buffer in columns 3 and 4 as negative control (no enzyme).
Substrate solution: 2 uM final concentration of Z-FR-AMC (catalog number I-1160, Bachem) dispensed throughout the plate.
Enzyme: 1.5 nM Cruzain final concentration in columns 1, 2, 5-48. Column 1 is neutral (100% activity). Column 2 contained titration of covalent inhibitor K11777, starting concentration 1 mM, then 1:2 dilution in duplicate).
Three uL of enzyme or buffer were dispensed to 1536-well Greiner black solid bottom plates. Compounds and controls (23 nL) were transferred via Kalypsys PinTool. The plates were incubated for 15 min at room temperature, and then 1 uL of substrate solution was added to start the reaction. The plates were immediately transferred to and read 4 times every 30 seconds for 2 min on ViewLux High-throughput CCD imager (Perkin-Elmer) using 360 nm excitation and 450 nm emission fluorescence protocol. The fluorescence intensity difference between the third and the first time points (time lapse of 60 seconds) was used to compute reaction progress.
Also: nearly all actives have a fitted effect of over 40% in size.
Potency is read from the fitted curve at half-maximal effect.

In order of rising max response, negative = inhibition:
1. O=C(CSc1ncc(S(=O)(=O)c2ccc(Br)cc2)c(=O)[nH]1)Nc1ccc2c(c1)OCCO2  -23.7%
2. COc1ccccc1/C=C/C1=NC(=C\N(C)C)/C(=O)O1  -17.3%
3. CCOC(=O)c1ccc(-n2c(CCC(=O)O)ccc2-c2ccccc2)cc1  -12%
4. COc1ccc(OC)c(-n2nnc3c(sc4nc(C)c(Br)c(C)c43)c2=O)c1  -8.66%
5. COc1cc(-c2noc(-c3ccc(N4CCCC4)c([N+](=O)[O-])c3)n2)cc(OC)c1OC  -7.32%
6. COc1ccc(-c2nc3scc(CCNS(=O)(=O)c4cc(F)ccc4OC)n3n2)cc1OC  -6.79%
7. COc1ccc(N2C(=O)CSC23C(=O)N(Cc2cccc(F)c2)c2ccccc23)cc1Cl (stereo unspecified)  -6.49%
8. COc1ccc(OC(C)C(=O)NCCc2nc3ccccc3[nH]2)cc1 (stereo unspecified)  -6.04%
9. CCOC(=O)c1ccc(CSc2nnc3cc(C)c4ccccc4n23)cc1  -5.57%
10. Cc1cccc(NC(=O)/C(=C\c2ccco2)NC(=O)c2ccccc2)c1  -5.18%
11. CN(C)c1ccc(-c2nc(NCCN3CCOCC3)c3ccccc3n2)cc1  -4.87%
12. CC(Oc1ccc(Cl)cc1)C(=O)OCC(=O)Nc1ncc(Cl)cc1Cl (stereo unspecified)  -4.76%
13. Cc1ccccc1CNC(=O)c1cccc(NC(=O)c2nsc3ccccc23)c1  -4.52%
14. CCOC(=O)N1CCN(C(=O)c2cc3c(ccc4ccccc43)oc2=O)CC1  -4.28%
15. N=c1oc2ccccc2cc1C(=O)N/N=C/c1ccccc1  -4.25%
16. Cc1cccc(NC(=O)CSc2ncc(-c3ccccc3)[nH]2)c1C  -4.22%
17. COc1ccccc1CNc1ccc(-c2nc(-c3ccccc3C)no2)cc1[N+](=O)[O-]  -3.81%
18. CCOC(=O)C1CCN(C(c2ccc(F)cc2)c2sc3nc(-c4ccco4)nn3c2O)CC1 (stereo unspecified)  -3.73%
19. COc1ccc(OCCCn2c(C)nc3cc(C)c(C)cc32)cc1  -3.67%
20. O=C(Nc1ccc(Br)cc1)c1ccc(Br)c(S(=O)(=O)NCc2ccccc2)c1  -3.54%
21. CCc1nc(-c2cc(S(=O)(=O)N3CCN(c4ccc(OC)cc4)CC3)ccc2OC)no1  -3.17%
22. Cc1cc(=O)c2cc(C(=O)Nc3cccc(C)c3C)ccc2[nH]1  -3.15%
23. COC(=O)c1sccc1S(=O)(=O)N(CC(=O)Nc1ccc(C)c(F)c1)c1ccc(C)c(C)c1  -3.08%
24. Cc1ccc(-c2cn3c(n2)sc2cc(C(=O)NCc4cccs4)ccc23)c(C)c1  -2.89%
25. CCc1ccc(N(CC)C(=O)CCn2cnc3onc(-c4ccc(F)cc4)c3c2=O)cc1  -2.73%
26. CCOc1cccc(C(=O)Nc2nnc(S(=O)(=O)N(C)c3ccc(C)cc3)s2)c1  -2.64%
27. COc1ccc(C(=O)N2CC3(C)CC2CC(C)(C)C3)cc1OC (stereo unspecified)  -2.5%
28. Cc1ccccc1CNC(=O)C(=O)NCC(c1cccs1)S(=O)(=O)c1cccs1 (stereo unspecified)  -2.25%
29. O=C(NCC1CCCO1)/C(=C\c1ccco1)NC(=O)c1ccccc1 (stereo unspecified)  -1.92%
30. CCc1ccccc1NC(=O)c1cnn(-c2ccc(F)cc2)c1C1CCNCC1  -1.82%
31. O=C1CCCc2cc(S(=O)(=O)N3CCCC(C(=O)NCc4ccccc4)C3)ccc2N1 (stereo unspecified)  -1.43%
32. O=C(/C=C/c1ccccc1)c1ccoc1  -1.4%
33. O=C(NCc1ccccc1)C(=O)NCC(c1ccco1)S(=O)(=O)c1ccc(Cl)cc1 (stereo unspecified)  -1.1%
34. COc1ccc(CNC(=O)c2cc3cccc(OC)c3oc2=O)cc1  -0.986%
35. CCC(=O)N1CCc2cc(CNS(=O)(=O)c3ccc(Br)s3)ccc21  -0.767%
36. Cc1nnnn1/C(=C\c1ccccc1)C(=O)OCC(=O)N1CC2(C)CC1CC(C)(C)C2 (stereo unspecified)  -0.133%
37. Cc1ccc(-n2c(SCC(=O)Nc3ncc(Cl)cc3Cl)nc3ccccc32)cc1  0.0613%
38. CC(=O)c1ccc(S(=O)(=O)N2CCC(Oc3ccc(-n4cnnn4)cc3)CC2)cc1  0.367%
39. CCOc1ccc(CNC(=O)c2cc(=O)[nH]c3ccc(S(=O)(=O)N4CCCCC4)cc23)cc1  0.425%
40. CCN1CCN(C(c2ccc(C)cc2)c2c(O)cc(C)n(Cc3ccco3)c2=O)CC1 (stereo unspecified)  0.51%
41. Cc1ccc(-c2noc(-c3nnn(-c4cccc(C(F)(F)F)c4)c3N)n2)cc1  0.534%
42. Clc1ccccc1-c1cc(NCCN2CCOCC2)ncn1  0.682%
43. CCCNC(=O)c1ccc2c(c1)ncn2-c1ccc(C)cc1C  0.948%
44. Cc1ccccc1CN1CCC(CNC(=O)c2c(C)oc3ncnc(N4CCCCC4)c23)CC1  1.4%
45. CCOc1ccc(C(NC(=O)c2cc(OC)c(OC)c(OC)c2)c2cc(Cl)c3cccnc3c2O)cc1 (stereo unspecified)  1.88%
46. O=C(CSc1n[nH]c(-c2ccccc2)n1)N1CCCCC1  2.8%
47. CCOc1ccc(CNC(=O)C2CCCN(S(=O)(=O)N(CC)c3ccc(OCC)cc3)C2)cc1 (stereo unspecified)  3.48%
48. COC(=O)Cc1nc2ccccc2[nH]1  8.1%

In the case of `CCOc1ccccc1NC(=O)CSc1ncc(S(=O)(=O)c2ccc(C(C)(C)C)cc2)c(=O)[nH]1`, the Potency is reported as 28.2 µM (active).
In the case of `Cc1ccc(SCCC(=O)OCC(=O)Nc2ncc(Cl)cc2Cl)cc1`, the Potency is reported as 25.1 µM (active).
For `Cc1cccc(C(=O)NCC(=O)OCC(=O)N2CC3(C)CC2CC(C)(C)C3)c1` (stereo unspecified), the Potency was 14.1 µM (active).
`O=C(COc1ccccc1)NCCc1nc2ccccc2[nH]1` was tested, and the Potency was 15.8 µM (active).
In the case of `O=C(OCN1C(=O)c2ccccc2C1=O)/C(=C\c1ccco1)NC(=O)c1ccccc1`, the Potency is reported as 0.316 µM (active).
`CNC(=O)c1cc2c(ccc3ccccc32)oc1=N` was tested, and the Potency was 28.2 µM (active).
With `c1ccc2cc3c(NCCN4CCOCC4)ccnc3cc2c1` the Potency was 28.2 µM (active).
`O=C1OC(/C=C/c2ccccc2)=NC/1=C/c1ccco1` was tested, and the Potency was 3.98 µM (active).
